# HT1080NT lethal: kills 2HG-producing HT-1080-NT fibrosarcoma cells; HT-1080-NT fibrosarcoma viability, CellTiter-Glo ATP luminescence, 48 h; Potency, µM (series often up to 46.1 µM), hits mostly cytotoxic; 360,000 tested, 1.6% active; AID 686970;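 also: NT is the 2HG producing partner of a matched IDH1 knockdown line; nearly all actives have a fitted effect of over 55% in size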
#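 Luminescent CellTiter-Glo readout after 48 hours of compound exposure at 37 degrees C defined viability of HT-1080-NT cells. Activity was normalized to DMSO wells and cell-free media wells; concentration-response curves were fitted and assigned curve classes.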
# IL1B secr inh: inflammasome signaling inhibition, IL-1 beta readout. THP-1 LPS/ATP IL-1B secretion, AlphaLISA, 16 h; stronger effect = lower value. activity change, % at 57.5 µM. 360,000 tested, 4.7% active; in the data active = activity change below about -50%; inconclusive = mostly about -30% to -49%
#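 Secreted IL-1B measured by AlphaLISA bead assay after 16 h compound exposure of THP-1 cells; compounds (final up to 57.5 uM) added 1 h before LPS (250 ng/mL) and ATP (1.25 mM) stimulation; lower signal means less secretion.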
# DT40 TDP1 no CPT: qHTS for Inhibitors of human tyrosyl-DNA phosphodiesterase 1 (TDP1): qHTS in cells in absence of CPT. DT40 Tdp1-/- hTDP1 cells, no CPT, ATP luminescence, 48 h. Potency, µM (series often up to 46.2 µM), most hits filed as inhibitors. 420,000 tested, 15% active. AID 686978, 2013; also: nearly all actives have a fitted effect of over 55% in size
#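 Readout: luminescence from CellTiter-Glo after 30 min in the dark at RT. Cells: DT40 Tdp1-/- with stable hTDP1, 400/well. Exposure: compounds alone, ≥48 hr, 37 °C.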
# HT1080 IDH1KD tx: toxicity to HT-1080 IDH1 knockdown cells (counter line) | HT-1080 IDH1 knockdown viability, ATP luminescence, 48 h | Potency, µM (doses to about 46.1 µM), most hits filed as cytotoxic | 360,000 tested, 2% active | AID 686971
#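 After a 2 h attachment period, IDH1KD HT-1080 cells took pin-transferred compound for 48 h at 37 °C; ATP-based luminescence after 10 min room-temperature reagent incubation reported viability.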
# ALOX12 inh: blocks human arachidonate 12S-lipoxygenase. purified 12hLO, xylenol orange hydroperoxide absorbance. Potency, µM (doses to about 108 µM), usual class: inhibitors. 580,000 tested, 1.1% active. AID 1671190
# Target sequence (P18054 whole entry, looked up): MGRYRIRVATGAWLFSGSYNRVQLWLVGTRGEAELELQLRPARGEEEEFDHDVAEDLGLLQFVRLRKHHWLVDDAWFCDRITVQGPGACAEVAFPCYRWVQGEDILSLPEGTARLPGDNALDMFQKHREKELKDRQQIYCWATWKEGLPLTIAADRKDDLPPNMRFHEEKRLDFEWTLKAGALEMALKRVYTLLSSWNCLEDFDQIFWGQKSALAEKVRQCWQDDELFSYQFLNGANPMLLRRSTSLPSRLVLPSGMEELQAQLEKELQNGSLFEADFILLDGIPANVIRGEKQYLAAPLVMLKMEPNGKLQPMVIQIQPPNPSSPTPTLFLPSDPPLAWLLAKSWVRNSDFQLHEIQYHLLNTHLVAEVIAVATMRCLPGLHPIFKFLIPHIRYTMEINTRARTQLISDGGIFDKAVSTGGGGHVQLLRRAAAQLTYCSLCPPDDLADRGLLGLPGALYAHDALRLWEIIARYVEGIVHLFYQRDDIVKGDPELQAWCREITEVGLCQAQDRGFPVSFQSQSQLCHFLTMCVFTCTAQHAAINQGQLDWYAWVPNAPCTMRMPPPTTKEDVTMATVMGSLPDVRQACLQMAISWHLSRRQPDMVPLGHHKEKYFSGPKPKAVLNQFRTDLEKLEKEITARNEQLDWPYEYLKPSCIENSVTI
#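 Purified human 12hLO at 150 nM in 25 mM Hepes, 0.01% Triton X-100, pH 7.0, preincubated 15 min at room temperature with compound. Reaction started with 40 uM arachidonic acid, 30 min at room temperature. Hydroperoxide measured by Fe-xylenol orange, 573/405 nm absorbance ratio.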
# DT40 TDP1 CPT: growth inhibition of DT40 Tdp1-/-;hTDP1 cells with camptothecin (screen for TDP1 inhibitors); chicken DT40 Tdp1-/-;hTDP1 cells + 20 nM CPT, ATP luminescence, 48 h; Potency, µM (highest dose often 46.2 µM), hits mostly inhibitors; 420,000 tested, 12% active; AID 686979; also: nearly all actives have a fitted effect of over 55% in size
#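 Chicken DT40 Tdp1-/- cells complemented with human TDP1, 400 cells/well, exposed to compounds plus 20 nM camptothecin for at least 48 h at 37 C; viability read as ATP content by CellTiter-Glo luminescence.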
# Numbers stand for hits; n = inactive; u = inconclusive; x = no result shown; [ ] = remark or other dose. This is one part of a sample in which hits are shown more often than they occur. Unless noted, calls follow the shape of the dose curve; as a rule, active = well fitted curve in the direction sought with a large enough effect; inconclusive = small, poorly fitted or top-dose-only effect, or another doubt; inactive = no such curve, though single readings can be large; an effect the other way counts as inactive or inconclusive.
SMILES,HT1080NT lethal,IL1B secr inh,DT40 TDP1 no CPT,HT1080 IDH1KD tx,ALOX12 inh,DT40 TDP1 CPT
CCS(=O)(=O)N1CCc2cc(C(=O)NCc3ccc(Cl)cc3)ccc21,x,x,16µM,x,n,u
CCc1nnc(SCC(=O)Nc2ccc(Cl)cc2Cl)n1-n1cccc1,x,x,x,x,n,x
Cc1ccccc1CC(=O)N1C[C@@H](COc2ccccc2)[C@H](C(N)=O)C1,x,x,x,x,n,x
COC1CCN(CC2CCCCCN2C(=O)CCCc2ccccc2)CC1 (stereo not drawn),x,x,x,x,n,x
CCS(=O)(=O)N1CC(=O)N(c2cccc(Cl)c2C)C(C)(C(=O)NC2CCCCC2)C1 (stereo not drawn),x,x,n,x,n,n
CSc1ccc(CN2CCN(C(=O)c3ccc([N+](=O)[O-])cc3)CC2)cc1,n,n,20.6µM,u,u,u
O=C1NCCCCCCN(Cc2ccncc2)[C@@H]2CN(Cc3ccncc3F)CC[C@@H]12,x,x,x,x,n,x
Cc1cn2nnc(C(=O)N3CCC(C(=O)Nc4ccc(C)c(C)c4)CC3)c2c(=O)[nH]1,x,x,x,x,n,x
CCCCOC(=O)C1=C(C)NC(=O)NC1c1cc2c(cc1Br)OCO2 (stereo not drawn),n,u,23µM,n,n,23µM
CC(c1cccs1)N(C)Cc1ccccc1 (stereo not drawn),x,x,x,x,n,x
COc1ccccc1C(=O)N1CCc2nc(C3CC3)nc(-c3ccc(Cl)cc3)c2C1,x,x,x,x,45µM,x
CCCc1cc(=O)oc2c(C)c(OCC(=O)Nc3cccnc3)ccc12,n,n,n,n,n,n
C=C1NN(CC2CC2)C(=O)N1c1ccc(OCc2ccccc2)cc1,x,x,13µM,x,x,u
CNC(=O)[C@@H]1CN(C(=O)c2ccc3c(c2)OCO3)C[C@H]1c1nc(COC)no1,x,x,x,x,n,x
COc1cccc(C(=O)Oc2cc(OC(=O)c3cccc(OC)c3)cc(OC(=O)c3cccc(OC)c3)c2)c1,x,x,x,x,n,x
O=C(CSc1nc2ccccc2s1)N1c2ccccc2Sc2ccc(C(F)(F)F)cc21,n,n,14.6µM,n,n,u
O=[N+]([O-])c1ccc(NCc2ccc(Cl)cc2)nc1,n,-78,n,n,n,n
COC(=O)c1ccc(C(=O)NCC2CCC2)cc1,x,x,x,x,n,x
COc1ccc(N2Cc3c(NCC(C)C)ncnc3N(C)CC2=O)cc1,x,x,x,x,n[6.33 µM],x
Cc1cc(C)cc(NC(=O)CN2CCCN(S(=O)(=O)c3ccc(Br)s3)CC2)c1,n,u,u,u,n,u
COc1ccc(Cl)cc1C(=O)Nc1ccccc1N1CCCCC1,n,n,29µM,n,n,18µM
CC(C)OC(=O)CC(=O)CSc1nc2c(cc1C#N)CCC2,n,n,8.2µM,n,n,u
O=C(COc1ccccc1)Nc1c(C(=O)N2CCN(c3ccc(F)cc3)CC2)oc2ccccc12,x,x,u,x,n,u
Nc1nonc1-c1nc2ccccc2n1CC(=O)Nc1ccc(F)cc1,x,x,9.2µM,x,n,15µM
C=CCOC(=O)C1=C(C)NC(SCC(N)=O)=C(C#N)C1c1ccc(C)cc1 (stereo not drawn),n,n,u,n,n,n
SMILES,HT1080NT lethal,IL1B secr inh,DT40 TDP1 no CPT,HT1080 IDH1KD tx,ALOX12 inh,DT40 TDP1 CPT
CN(C(=O)COC(=O)c1nc(Cl)c(Cl)c(Cl)c1Cl)C1CCS(=O)(=O)C1 (stereo not drawn),16µM,-99,21µM,5.8µM,n,21µM
Clc1ccc(CNc2ccc3nnc(-c4ccccc4)n3n2)cc1,n,n,4.11µM,n,u,2.06µM
O=C1c2ccccc2C(c2nnnn2-c2ccc3c(c2)OCCO3)N1Cc1cccc(F)c1 (stereo not drawn),n,n,16.4µM,n,n,u
COc1cccc(C(=O)N2CC(Oc3ccccc3-c3nc(-c4ccccc4)no3)C2)c1,x,x,x,x,n,x
CCOC(=O)c1[nH]c(C)c(C(=O)N2CCc3ccccc32)c1C,u,n,0.92µM,1µM,n,0.82µM
Cc1ccc(C(C)NC(=O)CC2(C(=O)O)CCCCC2)o1 (stereo not drawn),x,x,x,x,n,x
CSc1nc(C)c2cc(C)oc2n1,n,n,n,n,n,n
COc1ccc(C(=O)NCC(C)OC23CC4CC(CC(C4)C2)C3)cc1 (stereo not drawn),x,x,x,x,n,x
CCc1nc(SCC(=O)Nc2cc(OC)ccc2OC)c2c(C)c(C)sc2n1,u,n,26µM,u,n,18µM
COCCOC(=O)c1c(C)oc2ccc(OCC=C(C)C)cc12,n,n,n,n,n,n
NS(=O)(=O)c1ccc(NC(=O)c2cccc3ccccc23)cc1,n,n,n,n,n,n
CN1C(=O)C2(CCN([S+](=O)([O-])c3cccc(C(F)(F)F)c3)C2)c2ccccc21 (stereo not drawn),x,x,x,x,n,x
c1ccc(CCCN2CCN(c3ccccn3)CC2)cc1,n,n,n,n,4.5µM,n
COc1ccc(C(=O)N2CCCC3(C2)NC(=O)N(Cc2cc(C)ccc2C)C3=O)cc1F (stereo not drawn),x,x,x,x,n,x
Cn1c(SCc2ccc(F)cc2)nc2c([nH]c3ccccc32)c1=O,x,x,u,x,n,u
Cc1onc(-c2c(F)cccc2Cl)c1C(=O)OCC(=O)N(C)c1ccccc1,n,n,0.92µM,n,n,1.3µM
Cc1cccc(CNC(=O)c2ncoc2-c2cccs2)c1,x,x,x,x,n,x
C=Cc1ccc(Cn2c(C(=O)O)c(CNCc3ccc(F)cc3)c3ccc(C)cc32)cc1,x,x,23.1µM,x,u,20.6µM
Cc1ccc(C(C)C)c(OCc2n[nH]c(=S)n2Cc2ccc(Cl)cc2)c1,x,x,x,x,28µM,x
Cc1c(CCO)c(=O)oc2n[nH]c(-c3ccccc3)c12,n,-61,n,n,n,n
COc1ccc2[nH]cc(CCNc3ccnc(-c4ccccc4Cl)n3)c2c1,x,x,11.6µM,x,n,u
CS(=O)(=O)N(Cc1ccccc1)c1ccccc1C(=O)N1CCN(c2ccccc2)CC1,n,n,16.4µM,n,n,20.6µM
COc1cccc(CN2CCC(C(=O)N3CCC(C)CC3)CC2)c1,n,n,n,n,n,n
Cc1onc(-c2ccccc2)c1C(=O)Nc1ccc(S(=O)(=O)N2CCOCC2)cc1,n,n,23µM,n,n,u
CCOCCn1c(CN2CCN(c3ccccc3)CC2)nc2c1c(=O)n(C)c(=O)n2C,n,n,16µM,n,n,16µM

# Source: PubChem BioAssay (National Center for Advancing Translational Sciences (NCATS))
